# Reference: the supplement of paper PMC12632987
# In all, about 4,500 sequences were measured (“median log2 fold change of GCK-ALFA target abundance (FLAG IP / Myc IP barcode read proportion)”: median about 0.078, lowest 2% from about -0.6 on). The full list was thinned out, with the lowest values kept by preference.
# B1: GBRAP_160_4713 (protein)
# chain: SETAEERKKYVDEEFERAKKLIEGETIEQRAIIVEGTVGEIIMEFVEDEKATDELIDEVIEIGDELVKTILENPNLTLEEIKELIDEAREKMKEAIDKHL
# B2: GBRAP_78_6743 (protein)
# chain: KAEEVIDETIETLNEALKALSSKPIEEVGDAMLHLLDASEALIEAEEEGFPLEYIEEAARHLAAAIAEIEAKGIELPAEIMAALKASLEALKALAAEKKA
# B3: GBRAP_128_3161 (protein)
# chain: AVEEAKKKTKELMEKIKNSSLEEVEKLAKELVEMMKTASDEEVEAMAEVILEELPKLSAEKLEILADVLEEKMPELSPFGQNQAADVLVEALNEAEELEE
# B4: GBRAP_78_6611 (protein)
# chain: ETKEKILKLLEEAEELAREVRKLAPEVAEQAAELEVLLGTAIYMVDTGSESKEEILETLEEAEKAAKELKKLVEGLAEEVQKLVKEALEKIKEAIKLLKE
# B5: GBRAP_160_4329 (protein)
# chain: SEEFEKLIEFIDEEFEETKELIKGLSLEQVKVLIEGTFGEIIMEMSENESISDELVDFVVAERDALLATLDANPDLSEEEIKALIDEARERIKEALKKEA
# B6: GBRAP_125_3105 (protein)
# chain: MEEEILEALKLLAKALGFDDEDAEEAARLAREFSVKMTLYALLKAEGEEELADLVEKLTEEQAKKVLLKVAEWLKKNPNATKEEVLKKLKEVILEELEKA
# B7: GBRAP_125_3108 (protein)
# chain: SEEEILEALKRLAKALGFSEEEAEEAAELARKFSVKQTLYALFLAEGEEELADLVEKLTEEQAKRALLKLAKWLEENPNATKEEVLEQAKKILEEELAKQ
# B8: GBRAP_9_7175 (protein)
# chain: LKEAAKKAIEGLKEAKEFALEVVPEEKKEEINAAFDELIETVKKMQADDSVTKEEFRETLEKGFDKIIELAKKNLDPEIAAIVETELLTIKAEVDELLDE
# B9: GBRAP_160_3978 (protein)
# chain: SEEIEKLKKEIKELAEEAKELIEGESYEERLTIVRVMFGEILMLLMSNENVSDETEEEVAKVGDETIAYLEANPDLTEEEIKELIKEAEKKIFEILEKNE
# B10: GBRAP_160_4224 (protein)
# chain: METVEKLVKIFRENFEEALELIEGESLEEQKVILDVAAGEVILEAEEIEEATEEMVEIVDKKAEEAREELLEAREASKEEKRKLIEEHAEKLRKELEKVA
# B11: GBRAP_74_6501 (protein)
# chain: AAADEAAAEEFAELLRRGASYEELMAHIAEMNVAALDLAVIKATEEARENAEKLTEEQIDALAELADRVFAESENPEAIAAAGELVKILYETEERRRAEE
# B12: GBRAP_74_6499 (protein)
# chain: SAATEAAAEEFAALLRAGASYEELMAHLAKMNVEALNAAVIKATEVARANADELTEEQIDALAELADRVFAESEDPEAIKAAGELVKILYERELRLEAER
# B13: GBRAP_26_5460 (protein)
# chain: MEEAERAAEAEVRAIAARLPDPRVAAAVVAEFSTELLEAEEAIENGEDPKEAFRKAREEFLAEARELMEEAGLSPEEIAAFEAELSAVFDKLEAEVLAEL
# B14: GBRAP_52_6294 (protein)
# chain: SMEEVEKKAKEIVELVKEGKLEEAIELAKKFVEENSLEEALELGKLLIEKIEELTPEEAELMLEVIEALAEEIEKEFGAEEEADILEAEAAAAAYKVLQK
# B15: GBRAP_160_4717 (protein)
# chain: SETAEKLKEYVDEEFDEAEELMKGESIEQRAIILEGTVGEIIMELFENPDASDELIDEVLKIGDEAVATLKANPDLSDEEIEELLDEARDKMKEAIDKHL
# B16: GBRAP_137_3636 (protein)
# chain: PNVTITTKTEDDLVEINIEFDDPELAEEVAELIEDVAHKHGALALSIEINEDGTLDATIWVPKEKAQALLDALIKALKEKFNATVTVIDEDTGEVKTIKA
# B17: GBRAP_137_3623 (protein)
# chain: KKVKITFYEEDGVAIAEITADTSVDKEKVLEIVEEVAEKHGVKLVVALTEPDEPAVFYLVGTPEQVIAAVKELIKRLKEELGIEVELSSEGAEELVEEVK
# B18: GBRAP_137_3622 (protein)
# chain: KKVTITFYEEDGVAIAEITADTSVDKEKVLALVEEVAEEHGVQLVEALVEPDEPLVLYLVGTPEQVIAAVKDLIERLKSELGIEVVLESEGAEELVEEVK
# B19: GBRAP_160_4497 (protein)
# chain: SERKERAKERARELVEEAAEAIREEEGEGKEQIARAYAGDIALELLELGVVSEEQEEEVLRLAEEGFRRMVEASEKGEEELERAAEELKRRLEELIEEFA
# B20: GBRAP_160_4123 (protein)
# chain: KEKKRKTLLDSAKDVEETLKIIEDLSPEEAGTLAIVTLGQILLDNDELDDEFPEIEKLADEAIEKLRETAKTDPEKLKELSKELLEEIRELLLKKAEELK
# B21: GBRAP_52_5921 (protein)
# chain: SDEEARALAEAILEAALAGREDELRALIKRLVEEKSLEEIKRVIEELARLTAELGPEHYDLFADIMDLLLDAAEEAGRDVEEVDYAIAEAAGLLYDAEQA
# B22: GBRAP_160_4321 (protein)
# chain: SALMEELKKEIEEIAEEAKELIEGESPEQRRTIVKVALGEILLLAIENPEISDELEDKIAEIADAAEAELDANPDLSEEEVKELLEKAVKEILELIEKEE
# B23: GBRAP_160_3995 (protein)
# chain: SEKKKKLLEKIKEILEETYELMKGESPEERLAIARVAAGDILLELFESELVSDETEEKIDEVLDEFVATVEANPDMSDEELKELLEETLEKIEKIIEENS
# B24: GBRAP_160_4762 (protein)
# chain: KEELKKLKEEIEEIFKEHIELLKEVPKEKAVTVVEGAMGEVLMLAFSSEAVSDELEEKIGEIMDEAVERAKENKDAPVEVHIKILEEAREKILELIEEEI
# B25: GBRAP_52_6056 (protein)
# chain: MEARIEALARAIAAAIAAGDLDAALALLREAIATLTPEEIRRTLQLAARLVAGLGEEAHERFVELLDEAHELMIEAGISEEEADIIVGDAEAALARAVAA
# B26: GBRAP_117_2594 (protein)
# chain: SATLEEVRKRVEELVERIRKALEEMKTLSEEERKRLREELLEEATKEVKEMLKLTDAETVEEFFAEALADLSPEERVEAYIIFEEALADAEDELKEEEEA
# B27: GBRAP_128_3594 (protein)
# chain: SVEEVRAYVREALAAMKEADAETRREIADALMERLLTLSDEEQRAAFETIEELLPELSAEDLDILADALREHRPRFSPEGANLAADVEVEALNEREELEE
# B28: GBRAP_80_6786 (protein)
# chain: MEEEIEKLIEEIEKKNPEVAKIIKEIVELLKEIGVPLEIIKEIVEVFLDALSLPKETQLKIAKEVLEEAKELSEYKDEFSPEDIGRMVLAEALTLVELAK
# B29: GBRAP_83_6928 (protein)
# chain: KEKIVVAANDDNIDEAFEAAIDLQKNEGYEVDVEVIITKEGFPKLKKAFEKMAKAGWNGTLDILAVGATKEEVEKLKAELEAIAKKYGVNVKINVTQVEP
# Biological target: GABARAP, O95166
# Sequence (O95166 whole entry, the tested form may be a part): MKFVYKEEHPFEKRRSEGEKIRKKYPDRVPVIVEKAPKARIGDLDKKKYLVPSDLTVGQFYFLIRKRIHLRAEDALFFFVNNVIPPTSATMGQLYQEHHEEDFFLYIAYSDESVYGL
# Experiment: median log2 fold change of GCK-ALFA target abundance (FLAG IP / Myc IP barcode read proportion) (log2 ratio); each designed protein is fused to an ALFA-tag nanobody in HEK293 cells to bring the named protein to FLAG-tagged glucokinase (GCK); Myc marks an untargeted standard; higher = target protein stabilised (more abundant)
# Conditions: target protein: 3xFLAG-MCP-GCK-ALFA reporter; HEK293 landing pad (RPLP)
# Procedure, shortened: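 The readout is target abundance, the per-binder median log2 ratio of FLAG to Myc barcode read proportions. It came from HEK293 landing-pad cells carrying a recombined ALFA-nanobody-fused binder library, induced with 2 μg mL^−1 doxycycline and transfected with a plasmid for a FLAG-tagged target and a Myc-tagged standard. After 48 h, lysates were immunoprecipitated with anti-FLAG and anti-Myc, and circular RNA barcodes were reverse transcribed, amplified and sequenced. Each barcode needed a proportion of at least 10^−7 in both replicates and each binder at least 3 barcodes per replicate, a pseudocount of 10^−6 was added, and the replicates were pooled.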
row,Binder,median log2 fold change
1,B1,-0.628
2,B2,-0.0804
3,B3,0.0696
4,B4,0.172
5,B5,-0.22
6,B6,-0.694
7,B7,-0.437
8,B8,0.286
9,B9,0.206
10,B10,-0.617
11,B11,0.0485
12,B12,-0.772
13,B13,0.197
14,B14,0.0653
15,B15,-0.000956
16,B16,-0.117
17,B17,-0.628
18,B18,-0.288
19,B19,0.292
20,B20,0.128
21,B21,-0.394
22,B22,-0.0253
23,B23,-0.00842
24,B24,0.0708
25,B25,-0.851
26,B26,0.152
27,B27,-0.0656
28,B28,-0.00858
29,B29,0.0213
